# Assay results as given in paper PMC4336329 (PLoS ONE, 2015).
# The campaign covered roughly 310,000 compounds. About 14,000 (4.5%) showed an effect of 50% or more. The effect is printed as a negative number. The sample as a whole holds a higher share of strong results than the screen did.
# Target: human ether-à-go-go-related gene (hERG) potassium channel (human, UniProt Q12809)
# Assay: primary screen, population patch clamp on CHO cells stably expressing hERG; higher = less effect of the substance
# 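Also: peak tail current of the secondary pulse compared with the same well before compound.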
# Chain of human ether-à-go-go-related gene (hERG) potassium channel (Q12809 whole entry, looked up): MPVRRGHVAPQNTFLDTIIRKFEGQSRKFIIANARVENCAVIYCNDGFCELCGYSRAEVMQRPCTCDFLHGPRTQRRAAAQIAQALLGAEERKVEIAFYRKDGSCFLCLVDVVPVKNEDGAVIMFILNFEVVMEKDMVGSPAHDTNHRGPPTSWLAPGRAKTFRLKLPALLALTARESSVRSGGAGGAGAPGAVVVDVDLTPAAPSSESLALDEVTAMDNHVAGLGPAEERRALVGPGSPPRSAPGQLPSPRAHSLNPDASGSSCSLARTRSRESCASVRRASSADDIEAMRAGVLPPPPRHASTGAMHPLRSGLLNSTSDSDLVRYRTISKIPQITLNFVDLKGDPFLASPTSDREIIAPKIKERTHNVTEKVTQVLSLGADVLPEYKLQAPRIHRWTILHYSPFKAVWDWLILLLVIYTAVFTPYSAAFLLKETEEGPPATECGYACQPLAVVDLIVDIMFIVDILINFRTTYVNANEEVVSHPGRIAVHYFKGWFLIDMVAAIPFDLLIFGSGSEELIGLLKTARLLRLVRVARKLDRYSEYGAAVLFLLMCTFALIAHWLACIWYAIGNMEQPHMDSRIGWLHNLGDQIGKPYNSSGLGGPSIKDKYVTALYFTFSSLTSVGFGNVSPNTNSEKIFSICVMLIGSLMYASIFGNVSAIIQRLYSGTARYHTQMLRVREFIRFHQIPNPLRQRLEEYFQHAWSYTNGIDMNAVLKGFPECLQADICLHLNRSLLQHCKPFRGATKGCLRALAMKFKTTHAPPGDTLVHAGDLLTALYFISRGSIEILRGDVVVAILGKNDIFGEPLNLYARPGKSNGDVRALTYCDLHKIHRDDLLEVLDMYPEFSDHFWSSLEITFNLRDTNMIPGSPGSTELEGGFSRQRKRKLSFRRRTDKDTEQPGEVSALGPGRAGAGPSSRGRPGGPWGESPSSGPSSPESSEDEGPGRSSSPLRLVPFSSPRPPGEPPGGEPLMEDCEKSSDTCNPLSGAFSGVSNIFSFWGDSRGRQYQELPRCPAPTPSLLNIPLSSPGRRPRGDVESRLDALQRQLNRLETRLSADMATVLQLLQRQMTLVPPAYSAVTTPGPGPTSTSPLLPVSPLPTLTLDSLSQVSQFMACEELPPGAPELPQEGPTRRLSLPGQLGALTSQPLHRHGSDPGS
row,SMILES,"hERG current change (%, negative = inhibition) at 10uM"
1,Cn1c(=O)oc2cc(S(=O)(=O)NCCC(=O)N3CCN(c4ccccc4F)CC3)ccc21,-17%
2,COC(=O)c1ccc(COc2cccc3c2CCN(Cc2cccc(C)c2)C3=O)o1,-3.41%
3,C#CCOCCOCCOCCNc1nc(N2CCN(C(=O)C(Cc3ccc(O)cc3)n3cc(C(N)C(C)CC)nn3)CC2)nc(N2CCN(C(=O)C(Cc3ccc(O)cc3)n3cc(C(N)C(C)CC)nn3)CC2)n1.Cl (centres unmarked),-13.3%
4,O=C(Nc1ccc(Cl)cc1)OCc1cc(-c2ccccc2Cl)on1,7.51%
5,NS(=O)(=O)c1ccc(CNS(=O)(=O)c2ccc3ccccc3c2)cc1,1.74%
6,Cc1ccc(-n2nc(C)c3c(C)c(CCC(=O)O)c(C)nc32)cc1C,30.7%
7,CC(C)c1ccc(/C=C(\NC(=O)c2ccccc2)C(=O)NCCCn2ccnc2)cc1,-78.2%
8,COc1cccc(-c2cn(-c3cccc(C(F)(F)F)c3)c(=S)[nH]2)c1,20.4%
9,Cc1ccc(S(=O)(=O)n2[nH]c(=O)c(CCO)c2C)cc1,8.83%
10,Cc1ccc(OCC(=O)N2CCc3ccccc3C2)cc1,-3.37%
11,Cc1cccn2c(=O)c(/C=C(\C#N)S(=O)(=O)c3ccccc3)c(N3CCC(C(N)=O)CC3)nc12,-75.4%
12,O=C(NC1CCCCC1)c1ccc2snnc2c1,12.8%
13,COc1ccc(-n2cnc3cc(NS(=O)(=O)c4ccccc4)ccc32)cc1,7.83%
14,Cc1sc2nc(CN3CCN(c4ccc(O)cc4)CC3)[nH]c(=O)c2c1C,14.4%
15,CCOC(=O)CSc1nc2c(c(=O)[nH]c(=O)n2C)n1C/C=C(/C)Cl,-43.7%
16,CSc1ccccc1NC(=O)COc1ccccc1C,6.39%
17,CCC(=O)N1N=C(c2ccc(NS(=O)(=O)CC)cc2)CC1c1ccc(C)cc1 (centres unmarked),-14.1%
18,CCOC(=O)c1c(NC(=O)CSc2nnc(Cc3ccccc3)o2)sc(C(C)=O)c1C,-64.8%
19,N#Cc1c2c(c(Nc3ccc(O)cc3)n3c1nc1ccccc13)CCC2,5.51%
20,CN1CCN(CCc2nc3cc(NC(=O)COc4ccc([N+](=O)[O-])cc4)ccc3n2C)CC1,16.1%
21,CCOC(=O)c1c(NC(=O)CCS(=O)(=O)c2ccccc2)sc2c1CC(C)(C)NC2(C)C,-44.9%
22,O=C(O)C1=C[C@H](c2ccc(Br)cc2)C[C@H](OCc2ccc(CO)cc2)O1,15.1%
23,CCOC(=O)CNC(=S)N(Cc1ccccc1)Cc1cccs1,-17.3%

row,SMILES,"hERG current change (%, negative = inhibition) at 10uM"
1,COc1ccc(-n2c(-c3ccccc3)nnc2-c2ccc(Cl)cc2)cc1,4.96%
2,Cc1ccnc(NC(=O)c2cccc(S(=O)(=O)N3CCOCC3)c2)c1,-18.9%
3,COc1ccc([C@H]2CC(=O)C=C(c3cccc(Br)c3)C2)cc1,-1.14%
4,CCN1CCCC1CN(Cc1cc2ccc(C)cc2[nH]c1=O)C(=S)Nc1ccc(OC)cc1OC (centres unmarked),-74.5%
5,CSc1ccc(CNC(=O)C(C)n2nc(C)c3c(C)n(-c4ccccc4)nc3c2=O)cc1 (centres unmarked),-38.2%
6,COc1ccc(/C=N\NC(=O)c2ccccc2)cc1COc1ccc(F)cc1,-0.876%
7,CCCC(=O)n1nc(-c2ccco2)nc1SCc1ccccc1,0.232%
8,CC(=O)Nc1ccc2c(c1)nc(CCN1CCN(c3ccccn3)CC1)n2C,18.6%
9,O=C(Nc1cc(=O)[nH]c2ncnn12)c1ccccc1F,11%
10,CC(=O)c1ccccc1OCC(O)CN1CCN(C(c2ccccc2)c2ccccc2)CC1 (centres unmarked),-66.7%
11,COc1ccccc1C(CNC(=O)c1ccco1)N1CCCC1 (centres unmarked),1.23%
12,Cc1ccccc1N1CCN(C2CCCN(C(=O)c3ccc(Cl)s3)C2)CC1 (centres unmarked),-46.8%
13,Cc1ccc(NC(=O)c2cccc(S(=O)(=O)N3CCN(c4ccccc4)CC3)c2)nc1,-1.19%
14,CCc1nnc(NC(=O)CN2CCN(Cc3ccc(C)cc3)CC2)s1,-57.6%
15,CS(=O)(=O)O.OC(CCN1CCCCC1)(c1ccccc1)c1ccccc1,-36.2%
16,CCCN(CC1CCCO1)C(=O)c1cc(COc2ccc(F)cc2F)on1 (centres unmarked),-15%
17,NC(=O)CC(NC(=O)c1cccc(Br)c1)c1ccc(NC2CCCCCCCCCCC2)c([N+](=O)[O-])c1 (centres unmarked),5.21%
18,COc1ccc(CNC(=O)[C@]2(C)CCC[C@@]3(C)C4CC[C@@]5(C)C[C@]4(CCC32)CC5=O)cc1 (some centres unmarked),10.2%
19,O=C1CCC(=O)N1CC(O)COc1ccccc1 (centres unmarked),4.87%
20,CCCc1c2c(cc3c(=O)cc(C(=O)OCC)oc13)CCCC2,-0.971%
21,CCN(CC)S(=O)(=O)c1ccc(C(=O)NC2CN3CCC2CC3)cc1 (centres unmarked),25.6%
22,Cc1cccc(NC(=O)CN2CCCCCC2)c1,7.69%
23,Cc1ccc2nc(NC(=O)C3CCN(S(=O)(=O)c4cnc[nH]4)CC3)sc2c1,6.57%

row,SMILES,"hERG current change (%, negative = inhibition) at 10uM"
1,O=C(c1ccco1)N1CCN(Cc2cc(=O)c(OCc3ccccc3)co2)CC1,-25.5%
2,COc1ccc2c(c1)c(=O)c(C(=O)c1ccccc1)cn2Cc1ccccc1,-71.8%
3,COc1ccc(-n2c(SC(C)C(=O)N3CCOCC3)nc3ccccc3c2=O)cc1 (centres unmarked),6.84%
4,CC(NC(=O)COc1ccc([N+](=O)[O-])cc1)c1ccccc1 (centres unmarked),-34.5%
5,CCCCCCn1c(SCC(=O)c2ccccc2)nc2c1c(=O)[nH]c(=O)n2C,-26%
6,Fc1ccccc1N1CCN(C2CCN(Cc3c[nH]c4ccccc34)CC2)CC1,-54.5%
7,COc1ccccc1CNC(=O)C(=O)c1cn(CC(=O)N2CCCC2)c2ccccc12,15.1%
8,CCN(CC)CCCNC(=O)CCn1nc(-c2ccccc2)ccc1=O,-56.8%
9,O=C(NCCN1CCN(c2cccc(Cl)c2)CC1)Nc1ccccc1,-35.1%
10,Cn1ccnc1C1CCCCN1Cc1nc(-c2ccc(Cl)cc2)no1 (centres unmarked),-23.1%
11,CCN(CCCNC(=O)CCC(=O)N1CCOc2ccccc21)Cc1ccccc1,-62.5%
12,CN1CCN(c2oc(-c3ccccc3)nc2S(=O)(=O)c2ccc(Br)cc2)CC1,-68.6%
13,CCOC(=O)c1c(NC(C)=O)sc2c(O)c(Br)ccc12,6.88%
14,O=c1oc2cc([N+](=O)[O-])ccc2nc1/C=C(\O)c1cccc(Br)c1,4.15%
15,O=C(N[C@@H](Cc1ccccc1)C(=O)NC1CCCCC1)c1ccco1,6%
16,NC(=O)C1(N2CCCCC2)CCN(CC(=O)Nc2cc(Cl)ccc2Cl)CC1,-72%
17,COc1ccc(NC(=O)CO/N=C2/CCCc3nonc32)c(OC)c1,11.1%
18,COc1cc2c(cc1OC)CN(C(=O)/C=C/c1ccc([N+](=O)[O-])cc1)CC2,-55.1%
19,CS(=O)(=O)Nc1ccc(C(=O)N2CCCC2)cc1,-7.75%
20,O=C(CNc1n[nH]c(=O)[nH]c1=O)N/N=C/c1ccccc1,2.89%
21,Cl.c1ccc(SCCN2CCN(c3ccccc3)CC2)cc1,-10.9%
22,O=S(=O)(c1ccc(F)cc1)N1CCN(c2nc(-c3ccc(F)cc3)cs2)CC1,-8.44%
23,COc1ccc(CNCc2cc3c(C(C)(C)C)nn(-c4ccccc4)c3[nH]c2=O)cc1,-24%

row,SMILES,"hERG current change (%, negative = inhibition) at 10uM"
1,Cc1cc2c(NC(=O)Nc3ccc(C(F)(F)F)cc3)cccc2nn1,-2.37%
2,C(#Cc1ccccc1)CN1CCN(c2ccccn2)CC1.Cl,-8.88%
3,CCOC(=O)C1(Cc2cccc(F)c2)CCN(C(=O)C2CCCO2)CC1 (centres unmarked),10.2%
4,CCOC(=O)C1CCN(S(=O)(=O)c2ccc(NC(=O)OC)cc2)CC1,-56.5%
5,Cc1nc2c(c(=O)c3ccccc3n2C)c(=O)n1C1CCCCCC1,-0.582%
6,O=C1/C(=C\c2ccco2)SC(=S)N1Cc1ccccc1,10.8%
7,CC(NS(=O)(=O)c1ccc(NC(=O)N2CCCCC2)cc1)c1ccccc1 (centres unmarked),3.56%
8,COc1ccc(-c2cc(=O)oc3cc(OCC(=O)NCCCn4ccnc4)ccc23)cc1,-65.4%
9,CCN1CCN(C(CNS(=O)(=O)c2ccc(Cl)cc2)c2cccnc2)CC1 (centres unmarked),-74.2%
10,CC(=O)c1cccc(CN2CCCC(CCC(=O)NCc3ccccc3F)C2)c1 (centres unmarked),-48.5%
11,COc1ccc(C2CC(c3cccs3)=NN2C(=O)COC(=O)C2CCCCC2)cc1OC (centres unmarked),-18.1%
12,Cc1cccc(N2N=C(C(=O)Nc3ccc(Cl)c(S(=O)(=O)N4CCOCC4)c3)CCC2=O)c1,-52.4%
13,COc1ccc(-c2c(-c3cc(OC)cc(OC)c3)n(C)c3ccc(-c4cccc5[nH]ccc45)cc23)cc1,16.7%
14,Cc1ccc(C(=O)Cn2ncsc2=N)cc1,-12.5%
15,O=C1c2cccc3cccc(c23)C(=O)N1OS(=O)(=O)c1ccc(Br)cc1,24.2%
16,COc1ccc(C2CC(=O)C=C(NCCC(C)C)C2)cc1 (centres unmarked),-73.2%
17,C/C(=N\NC(=O)c1ccc(Cl)c(Cl)c1)c1cccc(NC(=O)C(C)C)c1,1.91%
18,O=C(Cc1cccs1)NCCN1CCOCC1,3.99%
19,O=C(NC(Nc1nc2ccc([N+](=O)[O-])cc2s1)(C(F)(F)F)C(F)(F)F)c1ccccc1Cl,-23.1%
20,c1cncc(-c2nc(-c3ccc4c(c3)OCCO4)cs2)c1,-4.72%
